Unmarked numbers belong to inactive results. For some assays here: Potency and affinity values are given separately. The source made the active and inactive calls. Unless noted, the rule behind the calls is not given here.

Usually inhibition stands for the relative decrease from the control value, in per cent.

Experiment [1] can be described thus: antimalarial activity against Dd2 strain (AID 2302;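 active = growth inhibition above 50% at the single 2 µM test dose, taken to imply half-maximal potency below 2 µM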;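 note: 0% = DMSO untreated growth and 100% = chloroquine plus artemisinin killed control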). Particulars: P. falciparum Dd2 in RBCs, LDH growth readout, 72 h; at 2 µM; active compounds read high.
Experiment [2] can be described thus: HepG2 cytotoxicity, primary screen, cytotoxicity control for P. falciparum antimalarial project, cell-based, ATP luminescence (AID 2303;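 active = inhibition above 50%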;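 note: 0% = DMSO wells and 100% = digitonin-killed cells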). To be noted: HepG2 viability, 24-48 h, at 10 µM, active compounds read high.
Experiment [3] addresses L-lactate dehydrogenase (Plasmodium falciparum (isolate CDC / Honduras)) (UniProt Q27743). Put plainly: PfLDH activity inhibition – cell lysate, 3D7 strain, counter-screen for P. falciparum growth inhibition project (AID 2304).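 Note: 0% = vehicle and 100% = reference inhibitor.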 To be noted: P. falciparum 3D7 crude extract, LDH APAD/NBT absorbance; at 2 µM; active compounds read high. In general terms: Counterscreens check selectivity or assay interference.

Experiment [4] can be described thus: inhibition of 3D7 malaria parasite growth – strain 3D7 (AID 2306).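 Note: 0% = DMSO wells and 100% = chloroquine plus artemisinin control wells.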 To be noted: P. falciparum 3D7 erythrocytic growth, LDH absorbance, 72 h; at 2 µM; active compounds read high.
Experiment [5] addresses Calcium-dependent protein kinase 1 (Plasmodium falciparum (isolate 3D7)) (UniProt P62344). Put plainly: PfCDPK1 kinase inhibitors, biochemical, TCAMS library (AID 1159585; cut-off not given, nearly all actives have IC50 up to about 0.98 µM;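 note: inhibitors leave more ATP so luminescence rises with inhibition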). To be noted: recombinant PfCDPK1, Kinase-Glo ATP depletion luminescence. (Kinase-Glo measures the ATP left after a reaction by luminescence.)
For experiment [6], the target named is Plasmodium falciparum protein kinase 6 (PK6, PF3D7_1337100) (UniProt Q8IDW1). Nature of the experiment: PfPK6 kinase inhibitors, biochemical, TCAMS library (AID 1159586). Particulars: recombinant PfPK6, Kinase-Glo ATP depletion luminescence.
For experiment [7], the target named is Protein kinase 7 (PK7), Plasmodium falciparum 3D7 (PF3D7_0213400) (UniProt Q7YTF7). Nature of the experiment: inhibition of Plasmodium PK7 catalytic activity – biochemical, TCAMS antimalarial set, Kinase-Glo luminescence (AID 1159587). To be noted: recombinant PfPK7, Kinase-Glo ATP depletion luminescence.
For experiment [8], the target named is Calcium-dependent protein kinase 4 (Plasmodium falciparum (isolate 3D7)) (UniProt Q8IBS5). Nature of the experiment: PfCDPK4 kinase inhibitors, biochemical, TCAMS library (AID 1159588; cut-off not given, nearly all actives have IC50 up to about 0.91 µM). To be noted: recombinant PfCDPK4, Kinase-Glo ATP depletion luminescence.
Chain of Calcium-dependent protein kinase 4 (Plasmodium falciparum (isolate 3D7)) (Q8IBS5 whole entry, looked up): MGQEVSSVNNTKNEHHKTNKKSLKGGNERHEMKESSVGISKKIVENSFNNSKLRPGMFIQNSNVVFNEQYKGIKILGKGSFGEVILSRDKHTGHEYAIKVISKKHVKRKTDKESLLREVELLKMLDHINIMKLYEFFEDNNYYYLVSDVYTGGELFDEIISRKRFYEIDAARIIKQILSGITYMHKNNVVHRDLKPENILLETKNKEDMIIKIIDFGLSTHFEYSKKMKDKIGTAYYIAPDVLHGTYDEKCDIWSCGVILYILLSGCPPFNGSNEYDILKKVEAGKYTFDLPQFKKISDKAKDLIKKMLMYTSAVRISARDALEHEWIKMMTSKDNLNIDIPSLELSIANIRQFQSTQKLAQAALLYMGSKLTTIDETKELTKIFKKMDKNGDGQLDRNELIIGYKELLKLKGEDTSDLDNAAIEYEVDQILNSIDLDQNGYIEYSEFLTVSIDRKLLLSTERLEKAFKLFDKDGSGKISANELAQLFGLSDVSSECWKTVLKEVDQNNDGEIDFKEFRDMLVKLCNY

Chain of Calcium-dependent protein kinase 1 (Plasmodium falciparum (isolate 3D7)) (P62344 whole entry, looked up): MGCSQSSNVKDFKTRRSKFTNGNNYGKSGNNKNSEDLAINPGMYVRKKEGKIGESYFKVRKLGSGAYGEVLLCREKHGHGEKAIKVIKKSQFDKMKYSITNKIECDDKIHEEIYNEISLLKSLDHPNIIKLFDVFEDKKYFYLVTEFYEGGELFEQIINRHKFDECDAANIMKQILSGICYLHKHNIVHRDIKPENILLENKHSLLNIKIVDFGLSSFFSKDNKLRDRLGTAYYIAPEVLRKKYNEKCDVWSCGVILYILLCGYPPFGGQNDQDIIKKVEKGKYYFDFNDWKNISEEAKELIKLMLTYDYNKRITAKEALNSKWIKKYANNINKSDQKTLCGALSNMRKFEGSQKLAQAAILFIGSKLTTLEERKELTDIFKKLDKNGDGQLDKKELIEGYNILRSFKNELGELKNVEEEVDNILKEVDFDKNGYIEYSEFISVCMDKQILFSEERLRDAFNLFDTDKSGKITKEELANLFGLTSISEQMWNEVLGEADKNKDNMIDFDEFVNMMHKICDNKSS
Chain of Protein kinase 7 (PK7), Plasmodium falciparum 3D7 (PF3D7_0213400) (Q7YTF7 1-343): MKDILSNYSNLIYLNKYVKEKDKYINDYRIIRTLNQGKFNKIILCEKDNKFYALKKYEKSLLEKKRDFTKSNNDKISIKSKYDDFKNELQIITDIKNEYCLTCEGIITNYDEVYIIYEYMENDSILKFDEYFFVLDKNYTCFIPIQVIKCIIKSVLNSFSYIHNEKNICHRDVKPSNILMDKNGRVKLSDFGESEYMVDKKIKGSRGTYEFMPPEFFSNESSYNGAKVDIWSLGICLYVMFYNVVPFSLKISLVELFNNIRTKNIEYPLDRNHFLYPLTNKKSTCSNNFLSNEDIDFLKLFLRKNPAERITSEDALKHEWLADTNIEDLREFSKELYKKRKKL
Chain of L-lactate dehydrogenase (Plasmodium falciparum (isolate CDC / Honduras)) (Q27743 whole entry, looked up): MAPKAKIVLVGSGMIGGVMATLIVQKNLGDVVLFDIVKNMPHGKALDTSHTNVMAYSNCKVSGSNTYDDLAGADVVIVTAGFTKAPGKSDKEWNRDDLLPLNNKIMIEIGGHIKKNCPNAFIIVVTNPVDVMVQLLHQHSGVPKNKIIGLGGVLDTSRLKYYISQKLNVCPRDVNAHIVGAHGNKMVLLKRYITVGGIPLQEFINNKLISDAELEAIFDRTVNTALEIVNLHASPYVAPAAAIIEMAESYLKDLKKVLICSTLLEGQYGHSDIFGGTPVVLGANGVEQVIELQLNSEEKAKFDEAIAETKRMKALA
Chain of Plasmodium falciparum protein kinase 6 (PK6, PF3D7_1337100) (Q8IDW1 1-305): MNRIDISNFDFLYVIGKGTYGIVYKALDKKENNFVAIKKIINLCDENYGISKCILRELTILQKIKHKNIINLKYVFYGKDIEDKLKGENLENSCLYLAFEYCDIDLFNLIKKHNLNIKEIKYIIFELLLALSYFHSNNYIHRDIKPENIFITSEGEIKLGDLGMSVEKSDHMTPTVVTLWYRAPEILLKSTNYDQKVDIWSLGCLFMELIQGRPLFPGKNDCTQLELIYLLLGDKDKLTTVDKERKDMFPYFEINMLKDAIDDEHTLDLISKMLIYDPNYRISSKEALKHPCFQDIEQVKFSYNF

For the molecule `CC(C)(C)NC(=O)C(c1ccc(F)cc1)N(C(=O)c1ccc(CN2CCOCC2)o1)c1ccc(C2CCCCC2)cc1` (configuration not stated), the growth inhibition in experiment [1] is 68% (active); in experiment [4], 87% (active). The results for the inhibition in experiment [2] and in experiment [3] were 0% and -12%, respectively. Moreover, the outcome in experiment [5], in experiment [6], in experiment [7] and in experiment [8] was inactive.
Turning to `Cc1ccc(C2CCN(CCCCNC(=O)c3ccc(NC(=O)c4ccc(Cl)cc4)cc3)CC2)c(C)c1`, the growth inhibition was 10% in experiment [1] and 96% (active) in experiment [4]. Moreover, the inhibition in experiment [2] is 23%; in experiment [3] it was -1%. The outcome in experiment [5], in experiment [6], in experiment [7] and in experiment [8] was inactive.
For the molecule `O=C(Cn1c(CCc2cccc(F)c2F)cc(=O)c2cccnc21)N(CCN1CCCC1)Cc1ccc(-c2ccc(C(F)(F)F)cc2)cc1`, the growth inhibition in experiment [1] is 64% (active); in experiment [4] it was 99% (active). Further, the results for the inhibition in experiment [2] and in experiment [3] were 48% and -3%, respectively. Further, the result in experiment [5], in experiment [6], in experiment [7] and in experiment [8] was inactive.
Take `COc1ccc(-c2cccc(NC(=O)c3cccc(Cl)c3)c2)cc1CN1CCCN(C)CC1`: the values for the growth inhibition in experiment [1] and in experiment [4] were 99% (active) and 101% (active), respectively. The inhibition is 20% in experiment [2] and 6% in experiment [3]. For the same molecule, the outcome in experiment [5], in experiment [6], in experiment [7] and in experiment [8] was inactive.
For `CCNC[C@@H](O)[C@H](Cc1ccccc1)NC(=O)c1cc2c3c(c1)c(CC)cn3CCS(=O)(=O)N2C`, the growth inhibition in experiment [1] was 65% (active); in experiment [4], 99% (active). Further, the figures for the inhibition in experiment [2] and in experiment [3] were 0% and -4%, respectively. Also, the result in experiment [5], in experiment [6], in experiment [7] and in experiment [8] was inactive.
In the case of `CC(CCCCCC(=O)Nc1ccc(CC(C)NCCc2cccc(Cl)c2)cc1)NCCc1cccc(Cl)c1` (configuration not stated), the growth inhibition was 37% in experiment [1] and 91% (active) in experiment [4]. The inhibition is 99% (active) in experiment [2] and 1% in experiment [3]. In addition, the outcome in experiment [5], in experiment [6], in experiment [7] and in experiment [8] was inactive.
Take `NC1CCCN(Cc2cccc(-c3ccc(-c4nc5ccccc5[nH]4)s3)c2)C1` (configuration not stated): the growth inhibition was 88% (active) in experiment [1] and 98% (active) in experiment [4]. Besides, the inhibition in experiment [2] was 21%; in experiment [3] it was -2%. Further, the outcome in experiment [5], in experiment [6], in experiment [7] and in experiment [8] was inactive.
Consider `CC(=O)OCCN1C(=O)c2ccc3c4c(ccc(c24)C1=O)C(=O)N(CCOC(C)=O)C3=O`, for which the results for the growth inhibition in experiment [1] and in experiment [4] were 1% and 94% (active), respectively. Further, the inhibition in experiment [2] was 2%; in experiment [3] it was 3%. Moreover, the outcome in experiment [5], in experiment [6], in experiment [7] and in experiment [8] was inactive.
Regarding `COc1cccc(CN2CCC(C(=O)Nc3ccc(-c4nc5ccccc5[nH]4)cc3)CC2)c1`, the growth inhibition in experiment [1] was 84% (active); in experiment [4] it was 101% (active). The figures for the inhibition in experiment [2] and in experiment [3] were 9% and -3%, respectively. In addition, the result in experiment [5], in experiment [6], in experiment [7] and in experiment [8] was inactive.
For `CCc1cc2c(=O)c(-c3nc(C)cs3)c([C@H](N)Cc3ccc(O)cc3)oc2cc1O`, the growth inhibition in experiment [1] was 19%; in experiment [4], 101% (active). Further, the inhibition is 11% in experiment [2] and 1% in experiment [3]. In addition, the outcome in experiment [5], in experiment [6], in experiment [7] and in experiment [8] was inactive.
For `Nc1c(-c2ccc(C(=O)NCCNCc3ccccc3)cc2)cnn1-c1ccc(C(F)(F)F)cc1`, the growth inhibition in experiment [1] is 2%; in experiment [4] it was 85% (active). Further, the values for the inhibition in experiment [2] and in experiment [3] were 23% and 1%, respectively. In addition, the result in experiment [5], in experiment [6], in experiment [7] and in experiment [8] was inactive.
Take `CC(C)(C)OC(=O)NCc1ccc(Nc2nnc(-c3ccc(OCC(=O)NCc4cc(C(F)(F)F)cc(C(F)(F)F)c4)c([N+](=O)[O-])c3)o2)cc1`: the growth inhibition in experiment [1] is 92% (active); in experiment [4], 97% (active). Further, the inhibition in experiment [2] was 24%; in experiment [3], -1%. Besides, the outcome in experiment [5], in experiment [6], in experiment [7] and in experiment [8] was inactive.
As to `CN(C)S(=O)(=O)c1cc(-c2ccc3nccc(-c4cccc(S(N)(=O)=O)c4)c3c2)cnc1N`, the values for the growth inhibition in experiment [1] and in experiment [4] were 98% (active) and 100% (active), respectively. Further, the inhibition in experiment [2] is 35%; in experiment [3] it was -2%. Also, the outcome in experiment [5], in experiment [6], in experiment [7] and in experiment [8] was inactive.
`O=C(NCc1cccc2ccccc12)C1CCCN(C(=O)c2ccc(O)c(-c3ccc(Cl)c(Cl)c3)c2)C1` (configuration not stated): the growth inhibition in experiment [1] was 23%; in experiment [4] it was 92% (active). Besides, the inhibition in experiment [2] was 1%; in experiment [3], -5%. Besides, the result in experiment [5], in experiment [6], in experiment [7] and in experiment [8] was inactive.
On to `O=C(c1cc(-c2cccs2)[nH]n1)N1CCN(S(=O)(=O)c2ccc(Br)cc2)CC1`, for which the growth inhibition in experiment [1] is 95% (active); in experiment [4], 93% (active). In addition, the figures for the inhibition in experiment [2] and in experiment [3] were -6% and 3%, respectively. Also, the outcome in experiment [5], in experiment [6], in experiment [7] and in experiment [8] was inactive.
As to `c1ccc(Oc2ccc(Nc3ccnc4cc(-c5csc(CN6CCCCC6)n5)ccc34)cc2)nc1`, the growth inhibition in experiment [1] was 95% (active); in experiment [4], 100% (active). In addition, the inhibition in experiment [2] was 22%; in experiment [3], -7%. The outcome in experiment [5], in experiment [6], in experiment [7] and in experiment [8] was inactive.
`O=C(COc1ccc(F)cc1)NC1CCN(c2ccnc3cc(Cl)ccc23)C1` (configuration not stated): the growth inhibition was 100% (active) in experiment [1] and 102% (active) in experiment [4]. Besides, the inhibition in experiment [2] was 24%; in experiment [3], -1%. Moreover, the result in experiment [5], in experiment [6], in experiment [7] and in experiment [8] was inactive.
Turning to `CCNc1cc(C(=O)N[C@@H](Cc2ccccc2)[C@H](O)CNCc2cccc(OC)c2)c(OC)c(N2CCCCS2(=O)=O)c1`, the growth inhibition in experiment [1] is 96% (active); in experiment [4], 97% (active). For the same molecule, the results for the inhibition in experiment [2] and in experiment [3] were 11% and -8%, respectively. The outcome in experiment [5], in experiment [6], in experiment [7] and in experiment [8] was inactive.
`O=S(=O)(NC1=NCCC1)c1cccc(Nc2nc(C(F)(F)F)nc3ccccc23)c1`: the growth inhibition was 8% in experiment [1] and 83% (active) in experiment [4]. The inhibition in experiment [2] was 6%; in experiment [3] it was 0%. Further, the outcome in experiment [5], in experiment [6], in experiment [7] and in experiment [8] was inactive.

The record behind these values is PubChem BioAssay.
